# Columns and labels:
# AAK1 = conditions: compound concentrations:3nM, 10nM, 30nM, 100nM, 300nM, 1000nM, 3000nM, 30000nM,R2:0.99102510116180997,slope:1.0759365754475601,EC50 Standard Error, by the legend:Standard error of the EC50 estimation as provided by the drc package.
# AURKA = conditions: compound concentrations:3nM, 10nM, 30nM, 100nM, 300nM, 1000nM, 3000nM, 30000nM,R2:0.99130699388271104,slope:0.94634188293278299,EC50 Standard Error, by the legend:Standard error of the EC50 estimation as provided by the drc package.
# AURKB = conditions: compound concentrations:3nM, 10nM, 30nM, 100nM, 300nM, 1000nM, 3000nM, 30000nM,R2:0.99833060468955204,slope:0.90064720888108796,EC50 Standard Error, by the legend:Standard error of the EC50 estimation as provided by the drc package.
# BCR = conditions: compound concentrations:3nM, 10nM, 30nM, 100nM, 300nM, 1000nM, 3000nM, 30000nM,R2:0.97560136182595103,slope:1.05645406378656,EC50 Standard Error, by the legend:Standard error of the EC50 estimation as provided by the drc package.
# BMP2K = conditions: compound concentrations:3nM, 10nM, 30nM, 100nM, 300nM, 1000nM, 3000nM, 30000nM,R2:0.98755156955359502,slope:1.4167647234137799,EC50 Standard Error, by the legend:Standard error of the EC50 estimation as provided by the drc package.
# BMPR2 = conditions: compound concentrations:3nM, 10nM, 30nM, 100nM, 300nM, 1000nM, 3000nM, 30000nM,R2:0.93324573239730002,slope:2.2231806087315,EC50 Standard Error, by the legend:Standard error of the EC50 estimation as provided by the drc package.
# CCNH = conditions: compound concentrations:3nM, 10nM, 30nM, 100nM, 300nM, 1000nM, 3000nM, 30000nM,R2:0.984368608654974,slope:1.5961170242536,EC50 Standard Error, by the legend:Standard error of the EC50 estimation as provided by the drc package.
# CHEK1 = conditions: compound concentrations:3nM, 10nM, 30nM, 100nM, 300nM, 1000nM, 3000nM, 30000nM,R2:0.99154934454702504,slope:1.2455496028398201,EC50 Standard Error, by the legend:Standard error of the EC50 estimation as provided by the drc package.
# EPHA1 = conditions: compound concentrations:3nM, 10nM, 30nM, 100nM, 300nM, 1000nM, 3000nM, 30000nM,R2:0.96586410409124401,slope:0.42399886433003398,EC50 Standard Error, by the legend:Standard error of the EC50 estimation as provided by the drc package.
# EPHA7 = conditions: compound concentrations:3nM, 10nM, 30nM, 100nM, 300nM, 1000nM, 3000nM, 30000nM,R2:0.88780253900259998,slope:1.37394463734268,EC50 Standard Error, by the legend:Standard error of the EC50 estimation as provided by the drc package.
# FER = conditions: compound concentrations:3nM, 10nM, 30nM, 100nM, 300nM, 1000nM, 3000nM, 30000nM,R2:0.99765697857562097,slope:1.03588430141815,EC50 Standard Error, by the legend:Standard error of the EC50 estimation as provided by the drc package.
# FLT3 = conditions: compound concentrations:3nM, 10nM, 30nM, 100nM, 300nM, 1000nM, 3000nM, 30000nM,R2:0.96575906270431899,slope:1.4210084972678201,EC50 Standard Error, by the legend:Standard error of the EC50 estimation as provided by the drc package.
# FLT4 = conditions: compound concentrations:3nM, 10nM, 30nM, 100nM, 300nM, 1000nM, 3000nM, 30000nM,R2:0.97672359479992199,slope:1.0836870062150401,EC50 Standard Error, by the legend:Standard error of the EC50 estimation as provided by the drc package.
# INCENP = conditions: compound concentrations:3nM, 10nM, 30nM, 100nM, 300nM, 1000nM, 3000nM, 30000nM,R2:0.98280014886482903,slope:1.1847745210473,EC50 Standard Error, by the legend:Standard error of the EC50 estimation as provided by the drc package.
# IRAK4 = conditions: compound concentrations:3nM, 10nM, 30nM, 100nM, 300nM, 1000nM, 3000nM, 30000nM,R2:0.93116388715812703,slope:1.4824347437463801,EC50 Standard Error, by the legend:Standard error of the EC50 estimation as provided by the drc package.
# MAP3K11 = conditions: compound concentrations:3nM, 10nM, 30nM, 100nM, 300nM, 1000nM, 3000nM, 30000nM,R2:0.99429213742215306,slope:0.76505348781975802,EC50 Standard Error, by the legend:Standard error of the EC50 estimation as provided by the drc package.
# MAP4K2 = conditions: compound concentrations:3nM, 10nM, 30nM, 100nM, 300nM, 1000nM, 3000nM, 30000nM,R2:0.97693743702181501,slope:1.5044165115380901,EC50 Standard Error, by the legend:Standard error of the EC50 estimation as provided by the drc package.
# MARK2 = conditions: compound concentrations:3nM, 10nM, 30nM, 100nM, 300nM, 1000nM, 3000nM, 30000nM,R2:0.98471401601648001,slope:1.6013857186590299,EC50 Standard Error, by the legend:Standard error of the EC50 estimation as provided by the drc package.
# MARK3 = conditions: compound concentrations:3nM, 10nM, 30nM, 100nM, 300nM, 1000nM, 3000nM, 30000nM,R2:0.98601648224136496,slope:1.5139039229536799,EC50 Standard Error, by the legend:Standard error of the EC50 estimation as provided by the drc package.
# MARK4 = conditions: compound concentrations:3nM, 10nM, 30nM, 100nM, 300nM, 1000nM, 3000nM, 30000nM,R2:0.98999073963654005,slope:9.1146195696381707,EC50 Standard Error, by the legend:Standard error of the EC50 estimation as provided by the drc package.
substance,measurement,setting,value
TAK659,EC50,AAK1,997 nM
same,Kd,AAK1; read-out: apparent Kd,720 nM
same,EC50,AURKA,1280 nM
same,Kd,AURKA; read-out: apparent Kd,590 nM
same,EC50,AURKB,161 nM
same,Kd,AURKB; read-out: apparent Kd,86.7 nM
same,EC50,BCR,1020 nM
same,Kd,BCR; read-out: apparent Kd,528 nM
same,EC50,BMP2K,537 nM
same,Kd,BMP2K; read-out: apparent Kd,456 nM
same,EC50,BMPR2,325 nM
same,Kd,BMPR2; read-out: apparent Kd,257 nM
same,EC50,CCNH,1730 nM
same,Kd,CCNH; read-out: apparent Kd,1580 nM
same,EC50,CHEK1,149 nM
same,Kd,CHEK1; read-out: apparent Kd,133 nM
same,EC50,EPHA1,2910 nM
same,Kd,EPHA1; read-out: apparent Kd,1000 nM
same,EC50,EPHA7,810 nM
same,Kd,EPHA7; read-out: apparent Kd,617 nM
same,EC50,FER,316 nM
same,Kd,FER; read-out: apparent Kd,202 nM
same,EC50,FLT3,507 nM
same,Kd,FLT3; read-out: apparent Kd,313 nM
same,EC50,FLT4,564 nM
same,Kd,FLT4; read-out: apparent Kd,308 nM
same,EC50,INCENP,150 nM
same,Kd,INCENP; read-out: apparent Kd,150 nM
same,EC50,IRAK4,718 nM
same,Kd,IRAK4; read-out: apparent Kd,675 nM
same,EC50,MAP3K11,9090 nM
same,Kd,MAP3K11; read-out: apparent Kd,7190 nM
same,EC50,MAP4K2,595 nM
same,Kd,MAP4K2; read-out: apparent Kd,459 nM
same,EC50,MARK2,837 nM
same,Kd,MARK2; read-out: apparent Kd,762 nM
same,EC50,MARK3,680 nM
same,Kd,MARK3; read-out: apparent Kd,670 nM
same,EC50,MARK4,1050 nM
same,Kd,MARK4; read-out: apparent Kd,1050 nM

# Reference: publication PMC11062922 (Nature Chemical Biology, 2023)
